# Source: PubChem BioAssay (EPA / NIEHS)
# The source made the active and inactive calls. The calls were made as follows: active = hit-call score of the fitted dose curve at least 0.9, where 1 is the maximum; inactive = score below 0.9.
# What was measured:
# Conditions in all cases: mRNA level, 48 h; actives raise or lower the signal
# BCL2L11 (gene 10018) = test: LTEA_HepaRG_BCL2L11: Life Technologies and Expression Analysis (LTEA) Assay for Bcl-2 (BCL2L11) gene using HepaRG (AID 2283473)
# In short: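 Read-out is BCL2L11 transcript level by qRT-PCR, normalized to three housekeeping genes and fitted bidirectionally against 0.5% DMSO vehicle. HepaRG cells received chemicals for 48 h in serum-free induction medium, 100 uM down in half-log dilutions.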
# [1] = read-out: Apolipoprotein A-V (APOA5) gene, APOA5 (gene 116519); test: LTEA_HepaRG_APOA5: Life Technologies and Expression Analysis (LTEA) Assay for Apolipoprotein A-V (APOA5) gene using HepaRG (AID 2283474)
# In short: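 Readout is APOA5 transcript level by qRT-PCR on Fluidigm dynamic arrays, normalized to three housekeeping genes. HepaRG cultures received chemicals for 48 h at up to 100 uM (half-log steps, 0.5% DMSO), with gain or loss scored relative to DMSO.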
# [2] = read-out: Apoptosis regulator Bcl-2 (Homo sapiens) (UniProt P10415); test: LTEA_HepaRG_BCL2: Life Technologies and Expression Analysis (LTEA) Assay for Bcl-2 gene using HepaRG (AID 2283475)
# In short: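 Each chemical was tested in duplicate on HepaRG cultures held in serum-free induction medium for 48 h, highest concentration 100 uM with half-log dilutions. Transcript levels came from multiplexed qRT-PCR, normalised to housekeeping genes; activity was scored in either direction relative to DMSO.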
# [3] = read-out: Bcl-2 (BID) gene, BID (gene 637); test: LTEA_HepaRG_BID: Life Technologies and Expression Analysis (LTEA) Assay for Bcl-2 (BID) gene using HepaRG (AID 2283476)
# In short: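 Assay used HepaRG hepatic cells treated 48 h in serum-free medium with half-log dilutions from 100 uM. Endpoint: BID mRNA, qRT-PCR, normalized to ACTB/GAPDH/POLR2A.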
# Caspase-3 (Homo sapiens) = Caspase-3 (Homo sapiens) (UniProt P42574); test: LTEA_HepaRG_CASP3: Life Technologies and Expression Analysis (LTEA) Assay for cysteine-aspartic acid protease (CASP3) using HepaRG (AID 2283477)
# In short: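 Read-out is CASP3 mRNA level by TaqMan qRT-PCR in human HepaRG cells after 48 h chemical exposure. Eight half-log concentrations topping at 100 uM were tested in 0.5% DMSO; gain or loss was fitted relative to DMSO.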
# [4] = read-out: Cytochrome P450 (CYP24A1), CYP24A1 (gene 1591); test: LTEA_HepaRG_CYP24A1: Life Technologies and Expression Analysis (LTEA) Assay for Cytochrome P450 (CYP24A1) using HepaRG (AID 2283478)
# In short: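 HepaRG, 48 h chemical exposure, 8-pt half-log CRC from 100 uM, 0.5% DMSO vehicle, duplicates. Endpoint: CYP24A1 mRNA by Fluidigm TaqMan qRT-PCR, normalized ACTB/GAPDH/POLR2A; gain/loss fit vs DMSO.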
# [5] = read-out: cysteine-aspartic acid protease (CASP8), CASP8 (gene 841); test: LTEA_HepaRG_CASP8: Life Technologies and Expression Analysis (LTEA) Assay for cysteine-aspartic acid protease (CASP8) using HepaRG (AID 2283480)
# In short: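 qRT-PCR readout of CASP8 mRNA, normalized to three housekeeping genes, after 48 h chemical exposure of HepaRG cells; 8-point half-log series, top 100 uM, 0.5% DMSO vehicle. Bidirectional curve fitting against DMSO baseline.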
# [6] = read-out: Cytochrome P450 (CYP2B6), CYP2B6 (gene 1555); test: LTEA_HepaRG_CYP2B6: Life Technologies and Expression Analysis (LTEA) Assay for Cytochrome P450 (CYP2B6) using HepaRG (AID 2283481)
# In short: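 HepaRG cells plated 48 h, switched to serum-free induction medium, then dosed 48 h (8 points, half-log from 100 uM, 0.5% DMSO). RNA isolated; CYP2B6 expression measured by qRT-PCR; gain or loss fitted relative to DMSO.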
# CYP2C8 (gene 1558) = test: LTEA_HepaRG_CYP2C8: Life Technologies and Expression Analysis (LTEA) Assay for CYP2C8 using HepaRG (AID 2283483)
# In short: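 HepaRG (human liver line), 48 h chemical exposure, 8-pt half-log series from 100 uM, 0.5% DMSO vehicle. Readout: CYP2C8 transcript by qRT-PCR, housekeeping-normalized. Bidirectional fit vs DMSO baseline.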
# CYP2C9 (gene 1559) = test: LTEA_HepaRG_CYP2C9: Life Technologies and Expression Analysis (LTEA) Assay for CYP2C9 using HepaRG (AID 2283484)
# In short: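 HepaRG, 48 h dosing, 8-pt half-log series, top 100 uM, 0.5% DMSO vehicle. Read-out: CYP2C9 transcript by TaqMan qRT-PCR, housekeeping-normalized (ACTB/GAPDH/POLR2A). Gain or loss fitted vs DMSO baseline.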
# CYP2E1 (gene 1571) = test: LTEA_HepaRG_CYP2E1: Life Technologies and Expression Analysis (LTEA) Assay for CYP2E1 using HepaRG (AID 2283485)
# In short: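 Assay uses 48 h exposure of HepaRG hepatic cells, eight concentrations to 100 uM. Expression of CYP2E1 is quantified by TaqMan qRT-PCR with ACTB, GAPDH and POLR2A normalization; curves fitted in both directions relative to vehicle.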
# CYP4A11 (gene 1579) = test: LTEA_HepaRG_CYP4A11: Life Technologies and Expression Analysis (LTEA) Assay for CYP4A11 using HepaRG (AID 2283486)
# In short: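 HepaRG, 48 h chem exposure, 8 conc (100 uM top, half-log), 0.5% DMSO vehicle; qRT-PCR readout, housekeeping-gene normalized; bidirectional curve fit vs DMSO baseline.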
# [7] = read-out: Cytochrome P450 3A4 (Homo sapiens) (UniProt P08684); test: LTEA_HepaRG_CYP3A4: Life Technologies and Expression Analysis (LTEA) Assay for CYP3A4 using HepaRG (AID 2283487)
# In short: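 Differentiated HepaRG cells in serum-free induction medium exposed in duplicate for 48 h to 8 half-log concentrations up to 100 uM in 0.5% DMSO. CYP3A4 mRNA measured by qRT-PCR normalized to ACTB, GAPDH and POLR2A; bidirectional fit versus DMSO.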
# [8] = read-out: DNA damage-inducible transcript 3 (DDIT3), DDIT3 (gene 1649); test: LTEA_HepaRG_DDIT3: Life Technologies and Expression Analysis (LTEA) Assay for DNA damage-inducible transcript 3 (DDIT3) using HepaRG (AID 2283488)
# In short: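 Eight-point concentration-response (100 uM highest, half-log dilutions) in HepaRG, 48 h, duplicate wells. Endpoint: qRT-PCR mRNA, normalized (ACTB, GAPDH, POLR2A), bidirectional fitting with DMSO as baseline.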
# [9] = read-out: Pro-epidermal growth factor (Homo sapiens) (UniProt P01133); test: LTEA_HepaRG_EGF: Life Technologies and Expression Analysis (LTEA) Assay for Epidermal growth factor (EGF) using HepaRG (AID 2283489)
# In short: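 HepaRG, 48 h dosing, 100 uM top, half-log x8, 0.5% DMSO. Readout: TaqMan qRT-PCR (Fluidigm array), housekeeping-normalized. Gain or loss of signal fit vs DMSO.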
# [10] = read-out: Ezrin (EZR), EZR (gene 7430); test: LTEA_HepaRG_EZR: Life Technologies and Expression Analysis (LTEA) Assay for Ezrin (EZR) using HepaRG (AID 2283491)
# In short: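 Differentiated human HepaRG cells, 48 h after plating, were exposed in serum-free induction medium for 48 hours to eight half-log concentrations up to 100 uM in 0.5% DMSO. EZR mRNA was measured by TaqMan qRT-PCR, normalized to ACTB, GAPDH and POLR2A, and fitted bidirectionally against DMSO.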
# [11] = read-out: Cytochrome P450 3A7 (Homo sapiens) (UniProt P24462); test: LTEA_HepaRG_CYP3A7: Life Technologies and Expression Analysis (LTEA) Assay for CYP3A7 using HepaRG (AID 2283492)
# In short: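 Human HepaRG liver cells, 48 h post-plating, switched to serum-free induction medium and exposed in duplicate for 48 h. Dosing: 100 uM top, half-log dilutions, 8 points, 0.5% DMSO vehicle. Read-out: CYP3A7 mRNA, gain or loss fitted against DMSO baseline.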
# [12] = read-out: Early growth response protein 1 (EGR1) transcription factor, EGR1 (gene 1958); test: LTEA_HepaRG_EGR1: Life Technologies and Expression Analysis (LTEA) Assay for Early growth response protein 1 (EGR1) transcription factor using HepaRG (AID 2283490)
# In short: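 HepaRG, 48 h exposure, 8-pt half-log series from 100 uM, 0.5% DMSO vehicle; EGR1 transcript by TaqMan qRT-PCR (Fluidigm array), housekeeping-normalized; bidirectional fit relative to DMSO baseline.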
# Chain of Apoptosis regulator Bcl-2 (Homo sapiens) (P10415 whole entry, looked up): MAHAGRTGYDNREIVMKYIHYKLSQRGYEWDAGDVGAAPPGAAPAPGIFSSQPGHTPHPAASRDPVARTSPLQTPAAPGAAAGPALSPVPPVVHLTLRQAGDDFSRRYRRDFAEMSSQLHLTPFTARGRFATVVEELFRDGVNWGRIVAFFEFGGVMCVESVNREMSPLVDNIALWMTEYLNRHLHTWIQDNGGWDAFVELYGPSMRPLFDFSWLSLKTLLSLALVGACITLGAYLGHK
# Chain of Caspase-3 (Homo sapiens) (P42574 whole entry, looked up): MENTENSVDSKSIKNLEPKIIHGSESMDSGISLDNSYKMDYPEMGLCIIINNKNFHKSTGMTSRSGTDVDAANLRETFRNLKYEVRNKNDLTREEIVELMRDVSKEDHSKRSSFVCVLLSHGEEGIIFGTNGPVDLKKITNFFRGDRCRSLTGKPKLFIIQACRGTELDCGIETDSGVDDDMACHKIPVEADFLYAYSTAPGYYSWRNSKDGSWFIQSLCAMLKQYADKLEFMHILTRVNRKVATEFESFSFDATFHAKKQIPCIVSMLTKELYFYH
# Chain of Cytochrome P450 3A7 (Homo sapiens) (P24462 whole entry, looked up): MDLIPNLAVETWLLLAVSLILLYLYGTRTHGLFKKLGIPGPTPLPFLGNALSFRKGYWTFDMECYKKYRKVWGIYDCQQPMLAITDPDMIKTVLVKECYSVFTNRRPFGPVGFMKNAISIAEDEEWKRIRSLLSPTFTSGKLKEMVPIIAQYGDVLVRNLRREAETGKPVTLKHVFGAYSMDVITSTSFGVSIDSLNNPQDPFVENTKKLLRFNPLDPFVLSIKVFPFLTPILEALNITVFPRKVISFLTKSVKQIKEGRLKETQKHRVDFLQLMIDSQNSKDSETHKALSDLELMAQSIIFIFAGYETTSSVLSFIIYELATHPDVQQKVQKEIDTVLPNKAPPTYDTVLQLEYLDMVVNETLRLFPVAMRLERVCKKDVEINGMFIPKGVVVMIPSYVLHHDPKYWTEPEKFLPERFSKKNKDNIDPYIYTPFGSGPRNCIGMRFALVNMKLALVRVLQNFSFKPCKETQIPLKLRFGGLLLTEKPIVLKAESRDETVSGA
# Chain of Cytochrome P450 3A4 (Homo sapiens) (P08684 whole entry, looked up): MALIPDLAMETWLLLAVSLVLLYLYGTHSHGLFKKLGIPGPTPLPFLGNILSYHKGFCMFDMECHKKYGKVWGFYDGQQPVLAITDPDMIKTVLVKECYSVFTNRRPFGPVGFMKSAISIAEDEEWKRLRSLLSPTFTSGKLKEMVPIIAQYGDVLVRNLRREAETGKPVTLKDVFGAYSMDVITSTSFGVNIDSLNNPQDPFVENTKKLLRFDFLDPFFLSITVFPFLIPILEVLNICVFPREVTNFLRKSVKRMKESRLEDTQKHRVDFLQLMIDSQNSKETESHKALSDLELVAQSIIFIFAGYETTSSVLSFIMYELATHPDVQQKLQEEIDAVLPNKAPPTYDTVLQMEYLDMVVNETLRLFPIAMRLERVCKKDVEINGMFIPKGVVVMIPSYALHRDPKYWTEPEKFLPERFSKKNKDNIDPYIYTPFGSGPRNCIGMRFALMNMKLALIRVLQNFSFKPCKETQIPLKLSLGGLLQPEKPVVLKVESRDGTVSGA
structure (smiles),measurement,setting,value
CCCCCCCCCC,outcome,BCL2L11 (gene 10018),inactive
same,outcome,[1],inactive
same,outcome,[2],inactive
same,outcome,[3],inactive
same,outcome,Caspase-3 (Homo sapiens),inactive
same,outcome,[4],inactive
same,outcome,[5],inactive
same,outcome,[6],inactive
same,outcome,CYP2C8 (gene 1558),inactive
same,outcome,CYP2C9 (gene 1559),inactive
same,outcome,CYP2E1 (gene 1571),inactive
same,outcome,CYP4A11 (gene 1579),inactive
same,outcome,[7],inactive
same,outcome,[8],inactive
same,outcome,[9],inactive
same,outcome,[10],inactive
same,outcome,[11],inactive
CCCCC(CC)C(=O)OCCOCCOCCOC(=O)C(CC)CCCC (stereo unspecified),outcome,BCL2L11 (gene 10018),inactive
same,outcome,[1],inactive
same,outcome,[2],inactive
same,outcome,[3],inactive
same,outcome,Caspase-3 (Homo sapiens),inactive
same,outcome,[4],inactive
same,outcome,[5],inactive
same,outcome,[6],inactive
same,outcome,CYP2C8 (gene 1558),inactive
same,outcome,CYP2C9 (gene 1559),inactive
same,outcome,CYP2E1 (gene 1571),inactive
same,AC50,CYP4A11 (gene 1579),50 µM (active)
same,outcome,[7],inactive
same,outcome,[8],inactive
same,outcome,[9],inactive
same,outcome,[10],inactive
same,outcome,[11],inactive
O=S1(=O)CCCO1,outcome,BCL2L11 (gene 10018),inactive
same,outcome,[1],inactive
same,outcome,[2],inactive
same,outcome,[3],inactive
same,outcome,Caspase-3 (Homo sapiens),inactive
same,outcome,[4],inactive
same,outcome,[5],inactive
same,outcome,[6],inactive
same,outcome,CYP2C8 (gene 1558),inactive
same,outcome,CYP2C9 (gene 1559),inactive
same,outcome,CYP2E1 (gene 1571),inactive
same,outcome,CYP4A11 (gene 1579),inactive
same,outcome,[7],inactive
same,outcome,[8],inactive
same,outcome,[9],inactive
same,outcome,[10],inactive
same,outcome,[11],inactive
Cc1nc(-c2ccccn2)ncc1C(=O)Nn1cc(C)c2cc(F)ccc21,outcome,BCL2L11 (gene 10018),inactive
same,AC50,[1],80.6 µM (active)
same,outcome,[2],inactive
same,outcome,[3],inactive
same,outcome,Caspase-3 (Homo sapiens),inactive
same,outcome,[4],inactive
same,outcome,[5],inactive
same,AC50,[6],0.168 µM (active)
same,outcome,CYP2C8 (gene 1558),inactive
same,AC50,CYP2C9 (gene 1559),75.6 µM (active)
same,AC50,CYP2E1 (gene 1571),24.3 µM (active)
same,AC50,CYP4A11 (gene 1579),59.4 µM (active)
same,AC50,[7],1.57 µM (active)
same,outcome,[8],inactive
same,outcome,[9],inactive
same,outcome,[10],inactive
same,AC50,[11],0.945 µM (active)
OC[C@H]1O[C@@](CO)(O[C@H]2O[C@H](CO)[C@@H](O)[C@H](O)[C@H]2O)[C@@H](O)[C@@H]1O,outcome,BCL2L11 (gene 10018),inactive
same,outcome,[1],inactive
same,outcome,[2],inactive
same,outcome,[3],inactive
same,outcome,Caspase-3 (Homo sapiens),inactive
same,outcome,[4],inactive
same,outcome,[5],inactive
same,outcome,[6],inactive
same,outcome,CYP2C8 (gene 1558),inactive
same,outcome,CYP2C9 (gene 1559),inactive
same,outcome,CYP2E1 (gene 1571),inactive
same,outcome,CYP4A11 (gene 1579),inactive
same,outcome,[7],inactive
same,outcome,[8],inactive
same,outcome,[9],inactive
same,outcome,[12],inactive
same,outcome,[10],inactive
same,outcome,[11],inactive
C[C@@H](Oc1ccc(CNC(=O)c2cccnc2Oc2ccc3c(c2)OCO3)c(F)c1)C(=O)O,outcome,BCL2L11 (gene 10018),inactive
same,outcome,[1],inactive
same,outcome,[2],inactive
same,outcome,[3],inactive
same,outcome,Caspase-3 (Homo sapiens),inactive
same,outcome,[4],inactive
same,outcome,[5],inactive
same,outcome,[6],inactive
same,outcome,CYP2C8 (gene 1558),inactive
same,outcome,CYP2C9 (gene 1559),inactive
same,outcome,CYP2E1 (gene 1571),inactive
same,AC50,CYP4A11 (gene 1579),28.5 µM (active)
same,outcome,[7],inactive
same,outcome,[8],inactive
same,outcome,[9],inactive
same,outcome,[10],inactive
same,outcome,[11],inactive
CC(=O)c1ccccc1,outcome,BCL2L11 (gene 10018),inactive
same,outcome,[1],inactive
same,outcome,[2],inactive
same,outcome,[3],inactive
same,outcome,Caspase-3 (Homo sapiens),inactive
same,outcome,[4],inactive
same,outcome,[5],inactive
same,outcome,[6],inactive
same,outcome,CYP2C8 (gene 1558),inactive
same,outcome,CYP2C9 (gene 1559),inactive
same,outcome,CYP2E1 (gene 1571),inactive
same,outcome,CYP4A11 (gene 1579),inactive
same,outcome,[7],inactive
same,outcome,[8],inactive
same,outcome,[9],inactive
same,outcome,[12],inactive
same,outcome,[10],inactive
same,outcome,[11],inactive
